# Tested on: Chordin-like protein 2 (CHRDL2)
# Experiment: compounds binding chordin-like 2 – biochemical, small-molecule microarray, 635 nm fluorescence, primary screen (AID 1126);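 further: printed compound slides probed with Chrdl2 protein at 4 µg/mL for 1 h at 4 C; score merges 667 nm emission intensity with signal to noise over three replicate slides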
# Settings: fluorescence 635 nm, higher = more signal
row,SMILES,composite z-score
1,CN1CCC(CCCO)=CC1C1CC1 (stereo unspecified),0.39
2,NC(=O)NCC#Cc1ccc2c(c1)[C@]1(C(=O)N2)[C@H](C(=O)N2CCCCCCC2)[C@H]2C(=O)O[C@H](c3ccccc3)[C@H](c3ccccc3)N2[C@@H]1c1ccccc1OCCO,1.56
3,C=CCC(OC(C)=O)[C@@H]1[C@@H](N(Cc2cc3ccccc3o2)C(=O)c2ccc(C)cc2)c2cc(OCCCO)ccc2N1C(=O)c1ccc2ccccc2n1 (stereo partly specified),0.194
4,CO[C@H]1COC(=O)[C@H](C)COC(=O)[C@H](Cc2ccccc2)NC(=O)CC=C[C@H]1C,1.53
5,C=CC[C@@]12N=C(c3ccc(OCCCO)cc3)O[C@@H]1c1ccccc1CN(Cc1ccccc1)C2=O,0.213
6,CCCC[C@@H]1C[C@H]1[C@@H](NC(=O)c1cccs1)c1ccc(Cl)cc1,-1.66
7,CO[C@H]1COC(=O)[C@H](CCSC)NC(=O)CC=C[C@@H](C)COC(=O)[C@@H](OCc2ccccc2)C=C[C@@H]1C,1.51
8,O=C1c2ccccc2[C@@]2(Cc3ccccc3N(CC(F)(F)F)C2=O)[C@H](c2ccc(CO)cc2)N1C1CCCCC1,0.759
9,CC(C)(C)OC(=O)CC[C@@]1(C(=O)NCc2ccccc2)N=C(c2ccc(OCCCO)cc2)O[C@@H]1c1ccccc1,-0.416
10,CC[C@H]1C2=C3C(CC[C@H]4C(OC)OC[C@](C)([C@@H]34)N(C(=O)OC(C)(C)C)C2)C(CO)C1CO (stereo partly specified),-0.656
11,CO[C@]12C=C(Br)[C@@H](C[C@@H]1c1ccccc1)[C@@]1(CO1)C2=O,0.77
12,COCCOC(=O)N1C(=O)[C@@]2(c3cc(C#CC4=CCCCC4)ccc31)[C@H](C(=O)NC[C@H](O)c1ccccc1)[C@H]1C(=O)O[C@H](c3ccccc3)[C@H](c3ccccc3)N1[C@@H]2c1ccc(OCCO)cc1,0.629
13,C=C(CCCC)/C(=C/C[C@@H](OC(=O)c1ccncc1)c1cccc(OCCO)c1)c1cc(C(=O)OC)ccc1OC,0.287
14,COCCOC(=O)N1C(=O)[C@@]2(c3cc(C#CCC(C(=O)OC)C(=O)OC)ccc31)[C@H](C(=O)N1CCN(c3ncccn3)CC1)[C@H]1C(=O)O[C@H](c3ccccc3)[C@H](c3ccccc3)N1[C@@H]2c1ccc(O)cc1,-0.358
15,Cc1ccc(N2C(=O)c3ccccc3[C@](C)(C(=O)O)[C@@H]2c2ccc(CO)cc2)nc1,-1.77
16,CN(C)CCCC[C@@H]1NC(=O)[C@@H]2C[C@H](C(=O)NCCCCCNC(=O)CS)[C@H](c3ccc(O)cc3)N2C1=O,1.07
17,C=CCC(OC(C)=O)[C@@H]1[C@@H](N(Cc2ccc(-c3cccc(C(F)(F)F)c3)o2)C(=O)Cc2ccc(F)cc2)c2cc(OCCCO)ccc2N1C(=O)c1ccc(-c2ccccc2)cc1 (stereo partly specified),-0.294
18,C=CC[C@]1(C(=O)NCC(O)CO)N=C(c2ccc(OCCCO)cc2)O[C@H]1c1ccccc1 (stereo partly specified),-1.43

row,SMILES,composite z-score
1,CCOC(=O)C1=CC[C@@H](c2ccccc2)N(S(=O)(=O)c2ccc(C)cc2)[C@H]1C,0.416
2,O=C1O[C@H](c2ccccc2)[C@H](c2ccccc2)N2[C@H]1[C@@H](C(=O)NC[C@H](O)c1ccccc1)[C@]1(C(=O)Nc3ccc(C#CC4=CCCCC4)cc31)[C@H]2c1ccc(OCCO)cc1,0.424
3,COC(=O)Cn1c(C(=O)N2CCCC2)cc2c1C[C@H]1CN(C(=O)c3ccccc3)[C@@](Cc3ccc(OC)cc3)(C(=O)OC)[C@@H]21,0.207
4,COC(=O)C1=CC(c2ccc(CO)cc2)=CC(c2cccs2)N(Cc2cccc(OC(F)(F)F)c2)C=C1C(=O)OC (stereo unspecified),-0.602
5,O=C/C=C/c1ccccc1Cl,-0.768
6,CCOC(=O)C[C@H]1[C@H](OC(=O)c2ccccc2-c2ccccc2)[C@@H](NC(=O)C2CCCCC2)c2cc(OCCCO)ccc2N1C(=O)c1ccccc1,0.173
7,CC1=C([C@H](O)CCc2ccccc2)[C@H](CO)[C@@H]2C(=O)N(Cc3ccccc3)C(=O)[C@@H]2C1,-0.0449
8,C#CCCCON=C1C[C@@H](O)[C@@H](O)[C@@H]2[C@@H]3C(=O)N(Cc4ccc5c(c4)OCO5)C(=O)[C@@H]3CC[C@H]12,0.558
9,CC(C)CNC(=O)[C@@]1(C)c2ccccc2C(=O)N(Cc2ccc(OC(F)(F)F)cc2)[C@H]1c1ccc(CO)cc1,-1.3
10,CCCC=C(CCC)[C@@H](NC(=O)c1ccccc1)c1ccccc1,-0.768
11,CO[C@H]1O[C@H](CO)[C@@H](OC(=O)Nc2ccccc2)[C@H](OC(=O)Nc2ccc3c(c2)OCO3)[C@@H]1OC(=O)Nc1ccc2c(c1)OCO2,-0.17
12,O=C(NCC(F)(F)F)[C@@H]1c2ccccc2C(=O)N(Cc2ccccc2Cl)[C@H]1c1ccc(CO)cc1,-0.584
13,CCN1C(C)=C(C(=O)OC)[C@@H](c2ccccc2)N2C(=O)[C@](O)(C(=O)OC)[C@@H](c3ccccc3)C(C(=O)c3ccccc3)=C12,0.309
14,CC(=O)NCCCC[C@@H]1NC(=O)[C@H]2C[C@@H](C(=O)NCCCCCCN(C)C)[C@@H](c3cccc(OCCO)c3)N2C1=O,1.43
15,CCC(=O)[C@]12O[C@@]3([C@@H]4C(=O)OCC[C@@H]41)N(Cc1ccccc1)C(C)=C(C(=O)OC)[C@@H](c1ccccc1)N3C2=O,-0.334
16,CCCCCCc1nc(-c2cc(C)c(OC)c(C)c2)cc2c1[Si](C(C)C)(C(C)C)O[C@H]2c1ccccc1,-0.182
17,O=C1C2C=CC(C(O)C(c3ccccc3)c3ccccc3)N(Nc3ccc([N+](=O)[O-])cc3)C2C(=O)N1c1ccccc1 (stereo unspecified),0.0427
18,CC(=O)NCCCC[C@@H]1NC(=O)[C@@H]2C[C@H](C(=O)NCCCCCNC(=O)CS)[C@H](c3ccc(O)cc3)N2C1=O,-0.13

# Reference: PubChem BioAssay
